Compound activity from PubChem BioAssay.
Shown are actives, neighbours in structure and some others; about 9.2% of the full set was active somewhere.
NPC1 prom act – qHTS Assay for NPC1 Promoter Activators | 320,000 tested, 2.4% active | Potency, µM (doses to about 9.22 µM), without a hit: at the top dose activation, hits mostly activators | Huh7 NPC1 promoter luciferase reporter, 24 h; also: % of control where 0% means no effect; nearly all actives have a fitted effect of over 60% in size
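Compounds in DMSO were transferred onto Huh7 NPC1-luciferase reporter cells pre-incubated 2 h; after 24 h at 37 °C, Amplite reagent was dispensed and luminescence recorded 10 min later.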
FLuc counter – qHTS profiling assay for firefly luciferase inhibitor/activator using purifed enzyme and Km concentrations of substrates (counterscreen for miR-21 project) | 360,000 tested, 6.9% active | purified FLuc, Km substrates, luminescence inhibition | AID 588342, 2011 | Luciferin 4-monooxygenase (Photinus pyralis), P08659 | Potency, µM (series often up to 57.5 µM), without a hit: top-dose activity change, negative = inhibition, usual class: inhibitors;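 also: plate controls were vehicle for no effect and reference inhibitor for full effect; nearly all actives have a fitted effect of over 55% in size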
Target sequence (P08659 whole entry, looked up): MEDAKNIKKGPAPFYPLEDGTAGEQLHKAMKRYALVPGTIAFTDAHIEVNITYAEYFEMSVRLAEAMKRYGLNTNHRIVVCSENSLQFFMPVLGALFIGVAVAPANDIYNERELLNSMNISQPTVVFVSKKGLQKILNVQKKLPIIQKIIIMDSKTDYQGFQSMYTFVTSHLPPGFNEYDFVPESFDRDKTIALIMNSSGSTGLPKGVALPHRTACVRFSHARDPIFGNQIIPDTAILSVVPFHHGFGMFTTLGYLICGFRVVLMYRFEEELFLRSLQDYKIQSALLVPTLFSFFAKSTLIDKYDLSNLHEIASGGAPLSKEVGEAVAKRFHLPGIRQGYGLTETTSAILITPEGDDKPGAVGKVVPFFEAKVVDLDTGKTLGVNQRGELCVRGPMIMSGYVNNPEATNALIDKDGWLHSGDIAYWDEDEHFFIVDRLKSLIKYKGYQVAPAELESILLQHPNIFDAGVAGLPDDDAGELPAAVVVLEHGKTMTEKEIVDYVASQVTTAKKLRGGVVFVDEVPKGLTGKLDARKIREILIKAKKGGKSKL
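Purified P. pyralis luciferase (10nM final) with 10uM D-luciferin and 10uM ATP (Km levels) in 50mM Tris acetate pH 7.5, 10mM Mg acetate, 0.01% Tween-20, 0.05% BSA; qHTS 6-point titration, ~60 µM downward; luminescence read.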
ELG1 genotox – qHTS screen for small molecules that induce genotoxicity in human embryonic kidney (HEK293T) cells expressing luciferase-tagged ELG1; HEK293T ELG1-luciferase reporter, luminescence, 16 h; Potency, µM (titrated, usually from 46 µM), for the others: top-dose activity change, positive = activation, hits mostly activators; 330,000 tested, 1.3% active; also: % of control where 0% means no effect; nearly all actives have a fitted effect of over 60% in size
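Luminescence read-out: rising ELG1-luciferase signal, reflecting elevated ELG1 protein under genetic stress, flags genotoxic compounds. Cells were treated for 16 hr at 37 °C before ONE-Glo detection.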
SMN2 splice enh – qHTS Assay for Enhancers of SMN2 Splice Variant Expression; Potency, µM (top dose mostly 46.1 µM), without a hit: top-dose activity change, positive = activation, usual class: activators; HEK293 SMN2-luciferase splicing reporter, luminescence, 30-36 h; 210,000 tested, 2.8% active; also: % of control where 0% means no effect; nearly all actives have a fitted effect of over 55% in size
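HEK293 cells carry an SMN2 minigene-luciferase reporter in which exon 7 inclusion puts luciferase in frame. Cells were seeded at 2000 cells/well, attached for 10-12 hours, then exposed to compounds for 30-36 hours at 37C before ONE-Glo luminescence.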
ELG1 repair inh – qHTS screen for small molecules that inhibit ELG1-dependent DNA repair in human embryonic kidney (HEK293T) cells expressing luciferase-tagged ELG1; Potency, µM (highest dose often 46.1 µM), without a hit: top-dose activity change, negative = inhibition, most hits filed as inhibitors; HEK293T ELG1-luciferase reporter, luminescence, 16 h; DNA damage induced by 5-fluorouridine; AID 504467, 2011; 330,000 tested, 2.3% active; also: % is scaled to controls: 0 for no effect and ±100 for the full control effect; nearly all actives have a fitted effect of over 55% in size
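Overnight (16 hr) co-exposure of 2,000 cells/well to 5-fluorouridine and compound at 37 °C preceded detection. Luciferase was quantified via ONE-Glo luminescence; loss of signal denotes inhibition.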
Rab9 promoter act – qHTS Assay for Rab9 Promoter Activators | 320,000 tested, 2.8% active | Potency, µM (titrated, usually from 9.22 µM), without a hit: at the top dose activation, negative = inhibition, actives largely listed as activators | Huh7 Rab9 promoter-luciferase reporter, luminescence, 24 h; also: % of control where 0% means no effect; nearly all actives have a fitted effect of over 60% in size
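Huh7 cells stably carrying a Rab9 promoter-luciferase reporter, 1500 cells per well in OP-MEM I with 10% FBS, treated with compound 24 hours at 37C. Luciferase activity read by luminescence after 10 minutes with Amplite reagent.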
* hit, by the source's call; ? = inconclusive; · = not tested or not shown; [ ] = remark or other dose. Calls follow the shape of the dose curve; as a rule, active = well fitted curve in the direction sought with a large enough effect; inconclusive = small, poorly fitted or top-dose-only effect, or another doubt; inactive = no such curve, though single readings can be large; an effect the other way counts as inactive or inconclusive. Potency is read from the fitted curve at half-maximal effect.

SMILES | NPC1 prom act | FLuc counter | ELG1 genotox | SMN2 splice enh | ELG1 repair inh | Rab9 promoter act
Cc1cc(C)cc(NC(=S)Nc2cccc3ccccc23)c1 | 2.51µM* | 21.3µM* | ? | · | ? | 2.51µM*
Cc1cccc(-c2cc3nc(-c4ccccc4)cc(=O)n3[nH]2)c1 | 2µM* | 7.57µM* | ? | · | ? | 2.82µM*
CCOc1ccc(CCNC(=O)c2sc3nc4n(c(=O)c3c2C)CCC4)cc1OCC | -2.9% | 1.7% | -4.2% | · | 6.51µM* | 3.7%
CC(=O)c1cccc(Nc2nc(-c3sc(N)nc3C)cs2)c1 | 15.4% | 16.9µM* | 11.5% | · | 8.2µM* | 21.9%
O=C(O)c1cc(-c2ccco2)nc2ccc(Br)cc12 | -0.4% | 19µM* | -5.6% | 0.2% | ? | -4.7%
O=C(CSc1nnc2scc(-c3ccccc3)n12)Nc1nsc(-c2ccccc2)n1 | 1.3% | 9.4% | -26.6% | -66.2% | 9.2µM* | -6.7%
Cc1cc(N2CCCCC2)nc2ccc(NC(=O)CCC(=O)N3CCN(c4ccccc4)CC3)cc12 | · | 9.53µM* | · | 5.8% | · | ·
Cc1ccc(N2CCN(C(=O)Cn3ncc4c([nH]c5ccc(C)cc54)c3=O)CC2)c(C)c1 | · | -1.3% | · | · | · | ·
Cc1ccc2nc(-c3ccc(NC(=O)c4ccc(S(C)(=O)=O)cc4)cc3)sc2c1 | · | 1.8% | · | · | · | ·
C=CCN=C1NN=C(c2cc(C)n(CCOC)c2C)CS1 | -16.1% | 0.379µM* | -7.6% | -72.7% | ? | -21.3%
O=C(NCc1ccco1)c1cc(-c2ccco2)on1 | ? | ? | ? | 1.2% | ? | ?
Cc1c(C(=O)Nc2ccccc2F)cnn1-c1ccccc1 | 2.51µM* | 5.36µM* | 8.2µM* | · | ? | 1.41µM*
COc1ccc(C(=O)Nc2nccs2)cc1 | 2.24µM* | 19µM* | ? | · | ? | 3.16µM*
Cc1sc(NC(=O)CN2CCN(c3ccccn3)CC2)c(C#N)c1C | -4.2% | -1.2% | -1.6% | -10.3% | 11.6µM* | 8.7%
Cn1nc(C(F)(F)F)c(C#N)c1N1CCN(c2ccc(F)cc2)CC1 | 0.8% | -1.7% | -25.5% | -64.1% | 10.3µM* | -10.0%
CC(C)(C)OC(=O)N/N=C\c1ccc(OC(=O)c2ccco2)cc1 | ? | 2.0% | ? | ? | ? | 3.98µM*
CCN(CC)S(=O)(=O)c1ccc(N2CCOCC2)c(NC(=O)CC23CC4CC(CC(Br)(C4)C2)C3)c1 | -6.5% | 1.2% | 0.1% | -12.7%[1.84 µM] | 9.2µM* | 1.3%
CCOC(=O)Cn1nnnc1C(C(C)C)N(Cc1cc2c(C)cc(C)cc2[nH]c1=O)C1CCCC1 (stereo not drawn) | -3.9% | 0.8% | -3.5% | -4.5% | 18.4µM* | -5.1%
CCN(CC(O)CON=C1c2ccccc2-c2ccccc21)S(=O)(=O)c1ccc(C)cc1 (stereo not drawn) | -1.9% | 0.3% | -5.6% | -16.6% | -28.8% | 2.2%
CC(=O)c1sc(Nc2nc(C)cc(C)n2)nc1C | 9.6% | -7.8% | 13.9% | 24.8% | -11.8% | -0.3%[1.84 µM]
CC(C)c1ccc(NC(=O)c2cc3sc(Cl)cc3n2C)cc1 | · | 3.38µM* | · | -10.6% | · | ·
CCOc1ccc(/C=N/NC(=O)c2ccc(Cn3cc([N+](=O)[O-])cn3)o2)cc1 | · | 4.78µM* | · | 27.4% | · | ·
COc1ccc(-c2nc3scc(CCNC(=O)c4cccc(Br)c4)n3n2)cc1 | · | -16.4% | · | · | · | ·
CC12CCC(C(=O)NCc3ccccc3)(OC1=O)C2(C)C (stereo not drawn) | 13.5% | 2.9% | 0.0% | 14.4% | 4.2% | -1.5%
CCC(=O)Nc1cccc(-c2ccc(N3CCC(C)CC3)nn2)c1 | 0.316µM* | 0.135µM* | 0.731µM* | · | ? | 0.316µM*
SMILES | NPC1 prom act | FLuc counter | ELG1 genotox | SMN2 splice enh | ELG1 repair inh | Rab9 promoter act
COC(=O)[C@H]1C[C@H]2[C@@H]3CC[C@H]4C[C@@H](OC)CC[C@]4(C)[C@H]3CC[C@]2(C)[C@@]2(CCCO2)O1 | · | · | -2.9% | · | -4.3% | ·
CCn1cc(C(=O)NCc2ccc(C)cc2)c(=O)c2cc(S(=O)(=O)N3CCC(C)CC3)ccc21 | · | -2.8% | · | · | · | ·
CN(C(=O)c1cnccn1)c1c(N)n(Cc2ccccc2)c(=O)[nH]c1=O | -1.8% | -0.6% | -0.4% | · | 14.8% | -1.4%
COc1cc(/C=C(\C#N)c2ccccn2)ccc1OCc1ccccc1 | 3.0% | ? | 2.7% | 17.7% | ? | 12.4%
O=C(O)CC12CC3CC(C1)CC(n1ncc(N4CCC5(CC4)OCCO5)c(Cl)c1=O)(C3)C2 | -4.4% | -0.7% | -0.5% | · | 23.1µM* | 3.0%
COc1ccc(C(C(=O)NC2CCCC2)N(C(=O)Cc2cccs2)C2CC2)cc1OC (stereo not drawn) | -10.0% | 2.5% | 10.5% | · | 10.5% | 2.5%
O=C(Nc1nc2c(F)cc(F)cc2s1)c1ccco1 | 0.708µM* | 4.78µM* | ? | · | ? | 0.447µM*
CCN(c1ccc(NC(=O)COC(=O)c2ccc(C)c(S(=O)(=O)N3CCOCC3)c2)cc1)C(C)C | · | 16.9µM* | · | -8.7% | · | ·
CCOc1cc(C)c(S(=O)(=O)NCCCn2ccnc2)cc1C | -1.8% | 1.7% | -3.3% | · | -5.7% | -8.1%
CCCCNc1ncnc2c1cnn2-c1ccc(C)cc1C | -0.7% | -19.5% | 14.3% | -27.9% | -0.6% | -7.4%
COc1ccccc1NC(=O)CSc1nc(=O)n(CCN2CCOCC2)c2c1CCC2 | 1.7% | 3.4% | 0.6% | · | -0.8% | -4.3%
O=C(/C=C/c1c(F)cccc1Cl)Nc1cccnc1 | 1.58µM* | 3.79µM* | 2.31µM* | · | ? | 3.98µM*
Cc1ccc(Cl)cc1Nc1nc(-c2cccnc2)cs1 | 3.5% | ? | -2.8% | · | ? | 16.9%
O=C(Nc1ccccc1)Nc1nncs1 | -1.6% | ? | -1.5% | -0.6% | 1.9% | 3.8%
Nc1ncnc(Nc2ccc(F)cc2)n1 | -5.4% | -5.8% | -0.7% | 19.1% | 19.2% | 0.9%
O=c1cc(O)nc(-c2ccccc2)s1 | -2.2% | -12.5% | -3.5% | 3.4% | 1.7% | 4.4%
COc1ccc(-c2cc(-c3ccccc3O)[nH]n2)cc1OC | ? | 2.39µM* | 20.6µM* | ? | ? | 3.98µM*
Oc1cccc(/C=N/Nc2cc(N3CCCC3)nc(N3CCCC3)n2)c1 | -0.7% | 13.5µM* | -7.5% | -18.2% | 25.9µM* | -0.1%
NC(=O)C1CCN(c2nc(-c3ccc4occc(=O)c4c3)cs2)CC1 | ? | ? | 3.6% | · | -16.9% | 2.51µM*
Cc1ccc(-n2ncc3c(NCc4cccnc4)ncnc32)cc1C | 2.24µM* | 4.78µM* | 9.2µM* | · | ? | ?
CC(=O)Nc1ccc(C(=O)Nc2nc(-c3cccnc3)cs2)cc1 | -1.3% | ? | -2.0% | ? | 1.2% | 0.6%
COc1c2c(nc3ccccc13)O[C@H]([C@@](C)(O)CO)C2 | · | · | · | 0.2%[20.6 µM] | · | ·
